Experimental data: PubChem BioAssay
Activity calls are given as the source filed them.

Key:
[1] = E. coli DRC41 culture turbidity changes, primary screen, E. coli filamentation inducer project, strain DRC41, OD650, 48 h (AID 1152);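 also: E. coli MC1000 strain DRC41 lacking acrAB efflux pump and sulA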; conditions: E. coli DRC41 (acrAB sulA), higher = more signal, called active from +8 up or from −8 down
[2] = small-molecule binders of probe aLefty1, primary screen, biochemical, small-molecule microarray, 635/667 nm fluorescence (AID 1153); conditions: higher = more signal;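 also: score merges spot fluorescence with signal-to-noise ratio from the scanned slide images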
[3] = PSAC antagonists in infected red cells, primary screen, cell-based, P. falciparum Indochina, OD700, 1 h (AID 1154); conditions: P. falciparum Indochina infected RBC osmotic lysis, higher = more signal, called active from +8 up or from −8 down
[4] = PSAC antagonists in infected red cells, primary screen, cell-based, P. falciparum Indochina, OD700, 2 h (AID 1155);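 also: lysis reports solute entry through the parasite surface anion channel PSAC; channel blockers reduce lysis of infected cells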; conditions: P. falciparum Indochina infected erythrocytes, osmotic lysis OD700; higher = more signal, called active from +8 up or from −8 down
[5] = osmotic lysis modulators in infected erythrocytes, primary screen, PSAC antagonist project, cell-based, P. falciparum Indochina, OD700, 3 h (AID 1156); conditions: higher = more signal, called active from +8 up or from −8 down
[6] = PSAC antagonists in infected red cells, primary screen, cell-based, P. falciparum Indochina, OD700, 18 h (AID 1157); conditions: P. falciparum Indochina infected erythrocytes, osmotic lysis OD700, 18 h; higher = more signal, called active from +8 up or from −8 down
[7] = modulators of S6 phosphorylation in cells, primary screen, cell-based, A549, cytoblot, luminescence, serum-stimulated (AID 1158); conditions: A549 phospho-S6 cytoblot, 5 h, higher = more signal;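 also: serum-stimulated A549 lung adenocarcinoma cells; signal is phosphorylated S6 detected by cytoblot immunostaining with HRP secondary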
[8] = molecular target: NADPH oxidase 2 (Homo sapiens) (UniProt P04839); assay: NOX2-dependent H2O2 signal modulators, primary screen, NOX inhibitor project, cell-based, HEK293-NOX2, PMA-stimulated, Amplex Red fluorescence (AID 1159); conditions: 45 min, higher = more signal, called active from +8 up or from −8 down; also: test concentration not given here
[9] = molecular target: NADPH oxidase 4 (Homo sapiens) (UniProt Q9NPH5); assay: NOX4-dependent H2O2 signal modulators, primary screen, NOX inhibitor project, cell-based, HEK293-NOX4, tetracycline-induced, Amplex Red fluorescence (AID 1160); conditions: 45 min, higher = more signal, called active from +8 up or from −8 down
[10] = molecular target: NADPH oxidase 5 (Homo sapiens) (UniProt Q96PH1); assay: NOX5-dependent H2O2 signal modulators, primary screen, NOX inhibitor project, cell-based, HEK293-NOX5, Amplex Red fluorescence (AID 1161); conditions: HEK293-NOX5, ionomycin, 45 min, higher = more signal
NADPH oxidase 5 (Homo sapiens), sequence (Q96PH1 whole entry, looked up): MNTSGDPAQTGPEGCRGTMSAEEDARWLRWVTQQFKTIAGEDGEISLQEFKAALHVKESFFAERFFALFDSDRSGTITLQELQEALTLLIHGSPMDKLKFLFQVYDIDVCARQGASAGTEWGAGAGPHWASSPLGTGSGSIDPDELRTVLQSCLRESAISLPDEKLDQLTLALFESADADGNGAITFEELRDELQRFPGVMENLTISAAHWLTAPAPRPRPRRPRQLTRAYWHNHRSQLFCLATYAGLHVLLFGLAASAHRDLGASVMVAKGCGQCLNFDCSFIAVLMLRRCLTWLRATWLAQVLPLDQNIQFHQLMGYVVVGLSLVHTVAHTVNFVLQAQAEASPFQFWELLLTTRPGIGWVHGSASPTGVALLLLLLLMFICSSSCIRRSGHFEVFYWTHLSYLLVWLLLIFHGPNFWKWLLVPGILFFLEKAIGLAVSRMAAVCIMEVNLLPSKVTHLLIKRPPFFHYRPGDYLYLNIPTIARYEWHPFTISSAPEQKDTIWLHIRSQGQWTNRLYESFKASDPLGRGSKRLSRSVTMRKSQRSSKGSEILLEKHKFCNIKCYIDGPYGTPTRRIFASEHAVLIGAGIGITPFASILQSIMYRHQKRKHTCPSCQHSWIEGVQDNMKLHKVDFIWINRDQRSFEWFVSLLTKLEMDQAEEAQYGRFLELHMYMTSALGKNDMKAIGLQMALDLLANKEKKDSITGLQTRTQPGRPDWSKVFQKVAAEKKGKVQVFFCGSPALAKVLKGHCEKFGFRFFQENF

NADPH oxidase 4 (Homo sapiens), sequence (Q9NPH5 whole entry, looked up): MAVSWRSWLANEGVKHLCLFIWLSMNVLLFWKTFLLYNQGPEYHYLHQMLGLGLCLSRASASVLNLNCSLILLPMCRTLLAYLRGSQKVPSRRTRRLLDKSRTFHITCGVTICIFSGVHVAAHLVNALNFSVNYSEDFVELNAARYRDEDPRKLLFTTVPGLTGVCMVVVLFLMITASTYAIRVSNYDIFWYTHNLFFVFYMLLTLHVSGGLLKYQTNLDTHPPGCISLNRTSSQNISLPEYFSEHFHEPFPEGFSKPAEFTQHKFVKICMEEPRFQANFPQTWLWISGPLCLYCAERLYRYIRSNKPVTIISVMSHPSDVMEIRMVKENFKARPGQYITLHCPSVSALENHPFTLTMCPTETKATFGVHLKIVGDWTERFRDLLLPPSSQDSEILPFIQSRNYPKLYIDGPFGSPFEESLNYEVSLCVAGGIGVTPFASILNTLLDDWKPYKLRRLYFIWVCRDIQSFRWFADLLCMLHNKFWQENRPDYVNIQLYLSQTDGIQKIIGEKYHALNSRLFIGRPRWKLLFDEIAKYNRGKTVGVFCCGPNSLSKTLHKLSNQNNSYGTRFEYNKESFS
NADPH oxidase 2 (Homo sapiens), sequence (P04839 whole entry, looked up): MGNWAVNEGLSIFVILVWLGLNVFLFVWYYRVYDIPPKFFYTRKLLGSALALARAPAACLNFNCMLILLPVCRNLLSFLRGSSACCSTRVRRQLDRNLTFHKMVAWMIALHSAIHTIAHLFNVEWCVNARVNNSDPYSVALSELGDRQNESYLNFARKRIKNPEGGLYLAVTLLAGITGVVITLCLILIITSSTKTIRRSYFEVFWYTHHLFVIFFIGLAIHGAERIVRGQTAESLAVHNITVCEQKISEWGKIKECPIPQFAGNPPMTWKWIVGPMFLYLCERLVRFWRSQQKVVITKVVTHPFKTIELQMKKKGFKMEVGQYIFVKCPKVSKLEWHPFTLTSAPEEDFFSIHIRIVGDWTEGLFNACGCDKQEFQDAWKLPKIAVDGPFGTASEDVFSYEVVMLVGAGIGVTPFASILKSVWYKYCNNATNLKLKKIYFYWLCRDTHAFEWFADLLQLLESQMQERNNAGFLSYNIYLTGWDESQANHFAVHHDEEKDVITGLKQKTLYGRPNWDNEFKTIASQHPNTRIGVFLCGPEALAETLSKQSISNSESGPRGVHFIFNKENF

Compound	z-score [1]	composite z-score [2]	z-score [3]	z-score [4]	z-score [5]	z-score [6]	z-score [7]	z-score [8]	z-score [9]	z-score [10]
CC(C)C(O)C1C=CC2C(=O)N(c3ccccc3)C(=O)C2N1Nc1ccc(C#N)cc1 (stereo not given)	-0.411 (inactive)	0.797	12 (active)	1.1 (inactive)	2.03 (inactive)	0.875 (inactive)	-1.09	-1.81 (inactive)	-4.46 (inactive)	-2.83
COC(=O)c1c(CC[C@@H](CO)NC(=O)N[C@@H](Cc2ccccc2)Cn2cc(C3(O)CCCCC3)nn2)oc(C(C)=O)c1C(=O)OC	1.27 (inactive)	0.101	2.27 (inactive)	0.566 (inactive)	0.999 (inactive)	0.312 (inactive)	1.93	-5.26 (inactive)	-2.18 (inactive)	-4.82
Cc1ccc(S[C@]2(C(=O)NCCN3CCOCC3)CC(=O)N(Cc3cc(C(F)(F)F)cc(C(F)(F)F)c3)[C@@H]2c2ccc(CO)cc2I)cc1	0.288 (inactive)	0.0742	2.66 (inactive)	-0.599 (inactive)	-1.61 (inactive)	-1.68 (inactive)	0.704	2.05 (inactive)	-0.995 (inactive)	3.01
C=C(CCCC)/C(=C/C[C@H](OC(C)=O)c1ccc(CO)o1)c1cnc2ccccc2c1	-0.134 (inactive)	0.0557	5.4 (inactive)	0.452 (inactive)	0.435 (inactive)	0.136 (inactive)	0.307	-0.719 (inactive)	-0.447 (inactive)	-0.582
CCCCCN1CC=CC23O[C@@H]4/C=C\CCCOC(=O)C4[C@H]2C(=O)N(CCCCCCO)[C@@H]3C1=O (stereo not given in full)	2.24 (inactive)	-0.146	2.25 (inactive)	0.753 (inactive)	-0.387 (inactive)	0.158 (inactive)	5.32	0.876 (inactive)	0.243 (inactive)	1.75
CCCC[C@@H]1C[C@H]1[C@@H](NC(=O)c1ccc(-c2ccccc2)cc1)c1ccc(-c2ccccc2)cc1	-2.4 (inactive)	0.0341	2.15 (inactive)	0.275 (inactive)	1.68 (inactive)	0.446 (inactive)	-0.456	-1.32 (inactive)	-2 (inactive)	-0.619
[N-]=[N+]=NCc1ccccc1C[C@@]1(C(=O)N2CCOCC2)N=C(c2ccc(OCCCO)cc2)O[C@@H]1c1ccccc1CN=[N+]=[N-]	0.562 (inactive)	0.429	28.2 (active)	21.5 (active)	3.05 (inactive)	5.86 (inactive)	0.0883	-1 (inactive)	1.26 (inactive)	1.08
O=C1OCC=C[C@H]2OC34C=CCN(c5ccc6ccccc6c5)C(=O)[C@H]3N(CCCO)C(=O)[C@@H]4[C@@H]12 (stereo not given in full)	0.392 (inactive)	0.251	0.638 (inactive)	-0.0892 (inactive)	0.572 (inactive)	-1.56 (inactive)	1.28	1.09 (inactive)	-0.0483 (inactive)	0.904
C=CC[C@@]1(C(=O)NCC(O)CO)N=C(c2ccc(OCCCO)cc2)O[C@@H]1c1ccccc1N=[N+]=[N-] (stereo not given in full)	1 (inactive)	0.18	34.8 (active)	27.8 (active)	3.23 (inactive)	6.75 (inactive)	1.58	-2.45 (inactive)	0.918 (inactive)	-2.74
Cc1ccc(S[C@]2(C(=O)O)CC(=O)N(C3Cc4ccccc4C3)[C@@H]2c2ccc(CO)cc2I)cc1	-0.453 (inactive)	-0.0559	6.6 (inactive)	1.1 (inactive)	0.356 (inactive)	0.474 (inactive)	-0.148	1.84 (inactive)	-2.99 (inactive)	-1.78
C=CCC(OC(C)=O)[C@@H]1[C@@H](N(Cc2cc3ccccc3o2)C(=O)c2ccc(C)cc2)c2cc(OCCCO)ccc2N1C(=O)c1ccc2ccccc2c1 (stereo not given in full)	2.19 (inactive)	0.168	1.32 (inactive)	0.393 (inactive)	-0.44 (inactive)	0.0878 (inactive)	0.147	0.355 (inactive)	0.89 (inactive)	2.7
CCCNC(=O)[C@@]1(c2ccc([N+](=O)[O-])cc2)CC(=O)N(CC23CC4CC(CC(C4)C2)C3)[C@@H]1c1ccc(CO)cc1	-0.0948 (inactive)	-0.409	5.64 (inactive)	0.903 (inactive)	2.2 (inactive)	0.625 (inactive)	-0.154	0.328 (inactive)	-1.85 (inactive)	-0.569
COCCCNC(=O)[C@@]1(C)c2ccccc2C(=O)N(Cc2cc(C(F)(F)F)cc(C(F)(F)F)c2)[C@H]1c1ccc(CO)cc1	0.811 (inactive)	-0.0969	3.5 (inactive)	-0.185 (inactive)	-0.583 (inactive)	0.472 (inactive)	-0.434	-1.09 (inactive)	-0.274 (inactive)	-0.706
